Measurements from paper PMC4336329 (PLoS ONE, 2015).
Out of some 310,000 compounds screened, about 14,000 (4.5%) showed an effect of 50% or more. The effect is printed as a negative number. Only a selection was taken, and strong results are over-represented in it overall.

target: human ether-à-go-go-related gene (hERG) potassium channel (human, UniProt Q12809); test: primary screen, population patch clamp on CHO cells stably expressing hERG; higher = less effect of the substance
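Further: peak tail current of the secondary pulse compared with the same well before compound.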

Chain of human ether-à-go-go-related gene (hERG) potassium channel (Q12809 whole entry, looked up): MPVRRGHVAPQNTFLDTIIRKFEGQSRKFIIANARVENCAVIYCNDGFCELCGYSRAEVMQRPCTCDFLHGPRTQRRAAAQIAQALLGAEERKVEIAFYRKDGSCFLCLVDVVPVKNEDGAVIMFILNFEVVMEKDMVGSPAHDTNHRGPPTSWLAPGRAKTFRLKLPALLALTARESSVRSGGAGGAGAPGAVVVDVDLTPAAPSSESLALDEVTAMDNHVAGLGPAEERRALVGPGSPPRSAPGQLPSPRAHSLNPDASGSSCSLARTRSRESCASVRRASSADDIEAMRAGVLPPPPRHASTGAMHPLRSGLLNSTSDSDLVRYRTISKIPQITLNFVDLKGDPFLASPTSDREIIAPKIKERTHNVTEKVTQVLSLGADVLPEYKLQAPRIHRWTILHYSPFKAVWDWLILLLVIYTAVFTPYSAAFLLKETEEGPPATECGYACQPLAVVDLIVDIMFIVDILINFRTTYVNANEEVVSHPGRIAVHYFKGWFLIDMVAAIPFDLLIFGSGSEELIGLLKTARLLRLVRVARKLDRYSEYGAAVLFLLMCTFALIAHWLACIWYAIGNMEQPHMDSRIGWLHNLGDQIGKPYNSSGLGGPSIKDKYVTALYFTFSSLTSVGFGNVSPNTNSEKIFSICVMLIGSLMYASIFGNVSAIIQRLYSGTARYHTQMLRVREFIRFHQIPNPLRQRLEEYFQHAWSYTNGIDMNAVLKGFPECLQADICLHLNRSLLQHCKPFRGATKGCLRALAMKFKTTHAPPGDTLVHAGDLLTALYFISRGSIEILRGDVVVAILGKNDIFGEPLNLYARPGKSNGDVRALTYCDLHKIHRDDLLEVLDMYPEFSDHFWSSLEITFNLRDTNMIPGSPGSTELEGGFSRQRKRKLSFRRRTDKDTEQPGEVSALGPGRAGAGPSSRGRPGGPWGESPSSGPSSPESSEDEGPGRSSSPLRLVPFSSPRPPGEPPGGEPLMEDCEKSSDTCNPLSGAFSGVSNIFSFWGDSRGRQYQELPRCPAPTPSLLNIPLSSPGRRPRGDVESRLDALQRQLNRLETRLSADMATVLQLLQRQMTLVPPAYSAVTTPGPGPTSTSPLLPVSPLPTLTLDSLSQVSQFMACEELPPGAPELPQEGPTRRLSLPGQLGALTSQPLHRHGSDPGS

| Structure (SMILES) | hERG current change (%, negative = inhibition) at 10uM [%] |
| --- | --- |
| O=C(c1cccnc1Nc1ccccc1F)N1CCOCC1 | 11.7 |
| COc1ccc(C(=O)N2CCCC(Nc3ccc(C)c(C)c3)C2)c(OC)n1 (centres unmarked) | -17.7 |
| O=C(CCCC(=O)N(CC(=O)NC1CCCC1)c1ccc(F)c(Cl)c1)Nc1ccccn1 | -9.24 |
| Oc1c(Br)cc(Br)cc1C=Nc1ccc2c(c1)OCCO2 | 14.9 |
| O=C(c1cnn2c1NC(c1ccc(Br)cc1)CC2C(F)(F)F)N1CCN2CCCC2C1 (centres unmarked) | -63.5 |
| O=C(CSc1nncn1-c1ccccc1)Nc1ccc(N2CCOCC2)cc1 | 3 |
| CC(C)CNS(=O)(=O)c1ccc(CCC(=O)N2CCCC2)cc1 | 24.4 |
| Cc1cc(C(=O)N(C)CC2CCCN(CCc3ccc(F)cc3)C2)c(C)o1 (centres unmarked) | -75.7 |
| COc1ccc(-c2csc3ncnc(N4CCN(c5ccc(OC)cc5)CC4)c23)cc1 | -11.2 |
| Cc1ccc(-c2cc(-c3ccc(C)cc3)[n+](C)o2)cc1.[O-][Cl+3]([O-])([O-])[O-] | -68.4 |
| COc1ccc(-c2nc3ccccc3n2Cc2ccc(C)cc2)cc1 | -6.29 |
| Brc1cccc(-c2nnc3n2CCC3)c1 | 2.98 |
| Cc1ccc(-c2csc3ncnc(N4CCN(C(=O)c5ccccc5)CC4)c23)cc1 | -30.5 |
| O=S(=O)(c1ccccc1)N(CC1CO1)c1cc(Cl)ccc1Cl (centres unmarked) | 14.2 |
| CCN(CC)CC(C)CNC(=O)C1(O)c2ccccc2NC(=O)N1c1ccc(Cl)c(Cl)c1 (centres unmarked) | 3.31 |
| Cc1cc(S(=O)(=O)N2CCCC2)ccc1OCC(=O)NCc1ccccc1 | -11.8 |
| Cc1cccc(NC(=O)CSc2nnc(C3CC3)n2CC2CCCO2)c1 (centres unmarked) | -14.9 |
| O=C(NCC1CCCO1)c1onc(CSc2ccc(F)c(F)c2)c1C(=O)O (centres unmarked) | 1.63 |
| O=C(OCc1nnc(-c2ccc([N+](=O)[O-])cc2)o1)C1CC(=O)N(CCc2ccccc2)C1 (centres unmarked) | -61.7 |
| CCCCCCCNC(=O)C1(CC2CC(c3cccc(Br)c3)=NO2)CCN(C(=O)Cc2ccc(F)cc2)CC1 (centres unmarked) | -7.08 |
| Br.CC(C)CCC1CC(CSC(=N)N)OC1=O (centres unmarked) | -14 |
| Cc1cc(NCc2ccccc2)nc2ccccc12 | -50.9 |
| C=CCn1c(SCC(=O)Nc2cccc3ccccc23)nnc1-c1cnccn1 | -39.9 |

| Structure (SMILES) | hERG current change (%, negative = inhibition) at 10uM [%] |
| --- | --- |
| Cc1cc(C)n(Cc2ccc(C(=O)O)o2)n1 | 11.5 |
| Cc1noc(C)c1COC(=O)c1ccc(N(C)C)cc1 | -9.83 |
| CC(NS(=O)(=O)c1ccccc1)C(c1cccs1)N1CCN(C)CC1 (centres unmarked) | 5.5 |
| COc1ccc2[nH]c(=O)c(CN(CCN(C)C)C(=O)NCc3ccccc3)cc2c1 | 9.31 |
| CCCCOC(=O)Cn1c(=N)n(CCN(CC)CC)c2ccccc21 | -52.3 |
| CN(Cc1cccs1)c1nc(-c2cccnc2)nc2ccccc12 | -53.5 |
| CCN(CC(=O)NCc1ccc(F)cc1)C(=O)C1CCN(C(=O)Nc2ccccc2)CC1 | -7.79 |
| COc1cccc(C=Nc2ccc(N3CCOCC3)cc2)c1O | 17.9 |
| CCOc1ccc(CN2CCNC(=O)C2CC(=O)NCCCC2CCCC2)cc1 (centres unmarked) | -34.1 |
| Cc1ccc(/C(=C\CN2CCCC2)c2ccccn2)cc1.Cl | -55.4 |
| CN(C)CCCN(C(=O)c1ccc(C(=O)c2ccccc2)cc1)c1nc2cc3c(cc2s1)OCO3.Cl | -56.3 |
| C[C@]12CC[C@@H](O)C[C@@H]1CC[C@@H]1[C@@H]2CC[C@]2(C)[C@@H](O)CC[C@@H]12 | 19.8 |
| O=C(O)CCNC(=O)/C(=C/C=C/c1ccccc1)NC(=O)c1ccccc1 | 16.6 |
| Cc1cc(C(=O)COC(=O)c2ccc([N+](=O)[O-])o2)c(C)n1CC1CCCO1 (centres unmarked) | -42.5 |
| CC(C)Oc1c(Cl)cc(CNC(C)(C)CO)cc1Cl | 0.775 |
| CCN(CC)CCN(C(=O)c1ccc(C(C)=O)cc1)c1nc2ccc(Cl)cc2s1.Cl | -30.2 |
| CCCNC(=O)c1nn2cc(Br)cnc2c1Br | -69.2 |
| NC(=O)Cn1c(=O)n(C2CCCCC2)c(=O)c2c3c(sc21)CCCCC3 | -6.3 |
| CCOC(=O)Cc1csc(NC(=O)Cc2ccc([N+](=O)[O-])cc2)n1 | -64.9 |
| COCCNC(=O)c1cc2c(s1)-c1ccc(Cl)cc1SC2 | -5 |
| Cc1cc(C)cc(N(CC(=O)NCc2cccnc2)S(C)(=O)=O)c1 | -1.95 |
| Cc1nc(N2CCOCC2)c2oc3ccccc3c2n1 | -9.35 |
| C[C@H]1C=C(C(=O)NCc2ccccc2)O[C@@H](OCc2ccc(CO)cc2)C1 | -10.5 |

| Structure (SMILES) | hERG current change (%, negative = inhibition) at 10uM [%] |
| --- | --- |
| CCOC(=O)N1CCN(S(=O)(=O)c2ccc(C)c(C(=O)NC3CCCCC3)c2)CC1 | 1.42 |
| O=C(CCC(=O)N1CCSc2ccccc21)NCCc1ccccc1 | -30.5 |
| O=C(c1ccccc1)N1CCN(CCc2ccccc2)CC1 | -43.6 |
| CCOC(=O)c1c(C)n(CC(O)CN(C)C)c2cc(Br)c(OC)cc12.Cl (centres unmarked) | -51.5 |
| Cc1oc(-c2ccc3ccccc3c2)nc1CN(C)C(C)c1ccncn1 (centres unmarked) | -49.8 |
| COc1ccccc1C(=O)NC(=S)Nc1ccc(N2CCOCC2)c(Cl)c1 | 13.1 |
| CC(=O)CSc1nsc(SCC(C)=O)c1C#N | 17.2 |
| CCCSc1nnc(NC(=O)c2ccco2)s1 | 2.42 |
| Cc1cccc(C(=O)NCc2nnc3c4ccccc4c(-c4ccccc4)nn23)c1 | -4.14 |
| CC(C)C1OC2(C)OC(=N)C1(C#N)C(C#N)(C#N)C2c1ccccc1 (centres unmarked) | 2.05 |
| COc1ccc(OC)c(/C=C2\S/C(=N/NC(=O)c3ccc4ccccc4c3)NC2=O)c1 | 16.5 |
| COc1cccc(Cl)c1NC(=O)N1CCN(c2ccnc3cc(Cl)ccc23)CC1 | -44.1 |
| O=C(O)C(=O)O.c1ccc(COc2ccc(OCCCCN3CCCCC3)cc2)cc1 | -70.5 |
| COc1cc(CN2CCN(Cc3cn(C)c4ccccc34)CC2CCO)cc(OC)c1 (centres unmarked) | -43.7 |
| Cc1ccc2nc(Cl)c(CN(Cc3cccs3)C(=O)C3CC3)cc2c1 | 8.82 |
| CC(C)c1ccc(NC2CCCN(C(=O)c3cnc4ccccn4c3=O)C2)cc1 (centres unmarked) | 12 |
| COc1ccc(-n2nc(C(=O)NCC(=O)NCCCN3CC(C)CC(C)C3)c3ccccc3c2=O)cc1Cl (centres unmarked) | -62.3 |
| COc1ccc(-c2coc3c(CN4CCCCC4C)c(O)ccc3c2=O)cc1 (centres unmarked) | -39.4 |
| COc1ccc(CN(C)C(=O)CCN2C(=O)c3ccccc3C2=O)c(OC)c1OC | -2.22 |
| O=C(COc1ccccc1)N1CCCC1 | 15.6 |
| Br.COc1ccc(C2=CSC3=NCCN23)cc1F | -13.9 |
| CCOc1ccc(CN(C)C(=O)[C@H](Cc2ccccc2)NC(=O)OCc2ccccc2)cc1OC | -15.7 |
| O=C(Nc1cc(Cl)ccc1Oc1ccccc1)c1ccc(F)cc1 | -14.1 |

| Structure (SMILES) | hERG current change (%, negative = inhibition) at 10uM [%] |
| --- | --- |
| C=CCOCCN(CC)CC | -21.3 |
| COc1ccc(OC)c(/C=N/NC(=O)c2cc[n+](CC(=O)c3ccccc3)cc2)c1.[Br-] | -5.33 |
| Clc1ccccc1/C=C/C=N/Nc1nc(N2CCOCC2)nc(N2CCOCC2)n1 | -58.4 |
| CC(=O)Nc1ccc(C(=O)N/N=C/c2ccccc2OCc2ccccc2)cc1 | 29.2 |
| O=C(O)c1ccc(NS(=O)(=O)c2ccc3c(c2)C(=O)c2ccccc2C3=O)cc1 | 18.5 |
| COc1ccc(CN2CCC(C(=O)c3ccc(Cl)cc3)CC2)cc1 | -78.7 |
| O=C(CCNS(=O)(=O)c1ccc(Br)cc1)NC1CCN(Cc2ccccc2)CC1 | -61.9 |
| COc1ccc(NC(=O)C/C(C)=N/NC(=O)c2cnccn2)cc1 | 15.5 |
| Cl.OC(COC(c1ccc(Cl)cc1)c1ccc(Cl)cc1)CN1CCN(c2ccccn2)CC1 (centres unmarked) | -82.4 |
| O=C(Nc1cccc(Br)c1)/C(=C\c1cccnc1)NC(=O)c1ccco1 | -56.6 |
| Cc1nc(N2CCC(C)CC2)c2oc3ccccc3c2n1 | 6.63 |
| C=CCn1c(COc2ccc(OC)cc2)nnc1SCn1nnc2ccccc2c1=O | -27.1 |
| Cc1cc2c(cc1C)C(c1cc(Br)ccc1F)CC(=O)N2 (centres unmarked) | 8.78 |
| CSCCCN1CC[C@@H](N2CCN(c3ccccc3F)CC2)[C@H](O)C1 | -36.8 |
| Cc1cccc(-n2ncc3c2CCCC3NC(=O)C2CCOCC2)c1C (centres unmarked) | 6.59 |
| CN(C)C=O.O=C(NCCc1ccccc1)c1oc2ccccc2c1COc1ccccc1 | 12.4 |
| COc1ccc(-c2sc(Nc3ccccc3)n[n+]2-c2ccc(F)cc2)cc1Br.[Cl-] | 4.03 |
| CCCCCn1c(=O)c(C(=O)OCC)c(O)c2ccccc21 | -64 |
| CCN(CC)c1ccc(CNc2ccc(Br)cn2)cc1 | 13.1 |
| COc1ccc(N(CC(=O)NCc2ccc3c(c2)OCO3)C(=O)c2csnn2)cc1 | -13.6 |
